The record followed here is ChEMBL document CHEMBL4513216, “Probing the Open Global Health Chemical Diversity Library for Multistage-Active Starting Points for Next-Generation Antimalarials” (ACS Infect Dis, 2020).

Structures are written as SMILES. The whole screen tested about 69,000 compounds, of which about 8,600 (12%) showed an effect of 50% or more. The full list was thinned out, with strong results kept by preference.

In the assay the test system is Plasmodium berghei. Kind of assay: Screen against P. berghei liver stage (PbLuc), transformed with Luciferase, at 10uM. Type of assay: functional, HepG2. Conditions: tested at 10 uM.
In the case of `O=C(NCc1nnc2n1CCC2)c1cn(-c2ccccc2)nn1`, the INHIBITION is reported as 13.6%.
As for `Cc1nc(N(C)C)nc(C)c1NS(=O)(=O)c1ccc(F)cc1F`, the INHIBITION is -7.81%.
As for `Cc1nnc2n1CCN(Cc1ccc3c(c1)OCCO3)C2`, the figure is 33.8%.
Under `Cc1sc(C(=O)NS(C)(=O)=O)cc1-c1ccc(F)cc1` stands 32.7%; under `CC(CNC(=O)Nc1cn[nH]c1)N1CCCC1` (configuration not stated), -21.9%; under `CC(C)CCc1nc(CNCC2CCCN2c2cccnn2)cs1` (configuration not stated), 61.3%.
Take `CCC(C)(C)C(=O)N1C[C@@H]2C[C@@H](c3nnc(C)[nH]3)O[C@@H]2C1`: the INHIBITION amounted to 30.5%.
As for `NS(=O)(=O)Cc1ccc(CNc2cncc(-n3cccn3)n2)cc1`, the figure is 11.6%; as for `CN(Cc1cn2c(n1)CN(Cc1nccs1)CC2)Cc1ccco1`, 43.9%; as for `CCOCCN1CCN(C=C2NN=C(c3occc3C)O2)CC1CC` (configuration not stated), 76.7%.
Under `Cc1nnc2n1CCN(CC(O)CN1CCC(C)CC1)C2` (configuration not stated) stands 78.2%.
Under `CCc1nc(CN2CCCN(C(=O)c3ccnc(C)n3)CC2)cs1` stands 25.5%; under `Cc1nc(CN2CCO[C@H]3[C@H](OCC(=O)N(C)C)CC[C@@H]32)cs1`, 10.6%.
As to `CN(C)S(=O)(=O)N1CC[C@]2(O)CCN(CCc3cccc(F)c3)C[C@@H]2C1`, the INHIBITION amounted to 3.96%.
As for `c1cc2c(c(-c3cc(N4CCOCC4)ncn3)c1)CCNC2`, the figure is 58.6%; as for `Cc1oncc1C(=O)N1CCC2(CC1)C(c1cnn(C)c1)CC(=O)N2C` (configuration not stated), -15.5%; as for `O=C(O)C1CCCN(c2nc3c(-c4ccccc4)csc3c(=O)[nH]2)C1` (configuration not stated), 36.6%.
On to `O=C(c1cc[nH]n1)N1CCc2cc(Br)sc2C1`, for which the INHIBITION is on record as 24.2%.
In the case of `O=c1[nH]c2cn(-c3ccc(F)cc3)c(=O)n2n1Cc1cccc(Cl)c1`, the INHIBITION amounted to 9.48%.
Turning to `COCc1ccccc1CNCc1c(C(C)C)nn(C)c1N(C)C`, the INHIBITION came to 20.85%.
Under `CCN1C[C@H]2[C@@H](C1)N(S(=O)(=O)c1cccnc1)CC[C@H]2OC` stands 59.1%.
Under `O=C(C1CCCO1)N1CCC2(CC1)COCCN(Cc1cccnc1)C2` (configuration not stated) stands 12.2%; under `Cc1noc(C)c1CN1C[C@@H]2COC[C@H](C(=O)N3CCCO3)[C@@H]2C1`, 62.5%.
For `Cc1nc(C)c(C(=O)NCCn2nc3ccccn3c2=O)s1`, the INHIBITION was 4.283%.
Under `Cc1ccc(CN2CCC[C@@H]3CN(C(=O)c4ccco4)C[C@@H]32)s1` stands -2.25%; under `CN(C(=O)Cc1coc(-c2cccs2)n1)C1(C#N)CCC1`, 27.9%.
As for `c1cnnc(N2CCCC(NCc3nnc(-c4ccco4)o3)C2)c1` (configuration not stated), the figure is 31.8%.
As to `O=C(NCCn1ccnc1)c1ccn(-c2ccccc2)n1`, the INHIBITION was 1.78%.
Under `CC(=O)c1cccc(NC(=O)COc2c(C)n(C)ccc2=O)c1` stands -19%; under `COCC1COCCC12CCN(S(=O)(=O)c1cccnc1)CC2` (configuration not stated), 36.5%.
Under `COc1ccc2[nH]cc(C(=O)N3C[C@@H](O)[C@H](N4CCCC4)C3)c2c1` stands 11.8%.
Under `CCc1n[nH]c(=O)c(C(=O)N2CCOC3(CCCC3)C2)c1CC` stands 48.2%; under `CCCN1CCC(NC(=O)c2ccnc(SCC)c2)CC1`, 49.7%; under `Cc1cc(CN(C)C(=O)NC2CCN(Cc3ccccn3)CC2)no1`, -26.6%.
As for `COc1nc2c(cc1C(=O)N1CCCC1c1ccccn1)CCC2` (configuration not stated), the INHIBITION turned out to be 1.74%.
Under `CN(CC(N)=O)C(=O)c1cc(Cl)c(Cl)n1C` stands 8.4%; under `CC(C)[C@@H]1CN(CCOc2ccc(Cl)cc2)C[C@H]1NS(C)(=O)=O`, 14.6%.
Regarding `CC(=O)N1CCCC(C(=O)NCCOc2cc(C)cc(C)c2)C1` (configuration not stated), the INHIBITION is on record as -33.7%.
Under `c1cncc(OC[C@@]23CCC[C@@H]2CN(CC2CCOCC2)C3)c1` stands 47.4%; under `CCC(CO)NCc1ccc(-c2ccc(F)cc2)o1` (configuration not stated), 14.4%; under `Cc1cc(N(C)C)nc(C2CCNC2)n1` (configuration not stated), 35%.
Under `Cc1nc(C(C)NCc2cc(O)c3cccc(F)c3n2)cs1` (configuration not stated) stands -2.48%.
As for `Cc1ccc(S(=O)(=O)N2CC[C@H]3CO[C@H](CN(C)C)[C@H]3C2)cc1`, the figure is 32.2%; as for `CCc1nc(CN2CCN(C(=O)c3cncnc3CC)CC2)cs1`, -86.365%.
Take `CCCn1nccc1NC(=O)CN1CCCC1c1c(C)nn(C)c1C` (configuration not stated): the INHIBITION is listed as 34.1%.
As for `Cc1c(C(=O)O)cnn1-c1ccc(-c2nc(C3CC3)no2)cn1`, the figure is 34%; as for `O[C@@H]1CN(Cc2cc(Cl)cc3cccnc23)C[C@@H]1O`, 51.3%.
As for `COCCC(=O)NCCc1nc(N(C)C)ncc1-c1ccncc1`, the figure is 2.5%.
Under `Cc1ccccc1-c1csc2c(=O)[nH]c(N3CCCC(C(=O)O)C3)nc12` (configuration not stated) stands 52.5%; under `CN1CCC(c2cccc(-c3ccc(C(=O)O)cc3)n2)CC1`, 15.5%; under `CC(C)N1CCC2(C=C(C(=O)NC3CC3)c3ccccc32)CC1`, -24.5%.
Regarding `Cc1ncc(C(=O)N2CCOC(C(=O)N3CCCCCC3)C2)c(C)n1` (configuration not stated), the INHIBITION is listed as 35.1%.
Under `CS(=O)(=O)N1C[C@H]2CCCN(Cc3cccs3)[C@H]2C1` stands 24.6%.
As for `COCCC(=O)N1CCCC1c1nccnc1Nc1ncccn1` (configuration not stated), the figure is 33.7%; as for `Cn1nccc1CCC(=O)N1CCC(c2cnccn2)CC1`, 54.4%; as for `Cn1cc(C(=O)NCc2cn3c(n2)CN(Cc2ccccn2)CC3)cn1`, 53%.
Under `O=C(NCCc1nnc2n1CCC2)NCC1(c2cccc(F)c2)CC1` stands -36.3%.
With `CC(=O)N1CCc2ccccc2C1CC(=O)NCc1nnc(C)o1` (configuration not stated), the INHIBITION is 61.2%.
As for `CCS(=O)(=O)N1CC[C@@H]2[C@H](CC1)N(Cc1cccnc1)CCS2(=O)=O`, the figure is 5.56%.
As for `Cc1cc(C2CCN(S(=O)(=O)N(C)C)CC2)ccn1`, the figure is 9.05%; as for `COC(=O)CN(C)Cc1cc(Br)cs1`, 53.2%; as for `CC(C)N(C)Cc1cnc2n1CCN(C(=O)Cc1ccccn1)C2`, 24.3%.
Under `O=C(NCc1cn2c(n1)CN(Cc1ccccn1)CC2)C1CCC1` stands -8.94%.
In the case of `O=C(Cn1cc(-c2ccccc2)ncc1=O)Nc1nccs1`, the INHIBITION is on record as -13.6%.
Under `Cc1nc(CN2CCCN(Cc3nccn3C(C)C)CC2)no1` stands 29.7%; under `Cc1cccc(CO[C@H]2CN(c3nnc(C)s3)[C@@H]3CCCO[C@H]23)n1`, 22.2%; under `CS(=O)(=O)CC(=O)NCC1OCCc2cn(CC3CC3)nc21` (configuration not stated), 54.7%.
As for `Cc1ccccc1C1CCCN1Cc1nc2c(cnn2C)c(=O)[nH]1` (configuration not stated), the figure is -52.5%; as for `COCc1nn(CC2CC2)c2c1CN(Cc1cncn1C)CC2`, -88.6%; as for `c1ccc2c(c1)CC(N1CCCC(NCc3cccc4nonc34)C1)C2` (configuration not stated), 41.5%.
For the compound `CCN1CCN(C(=O)c2cc(NC(=O)c3ccccc3)n(C)n2)CC1`, the INHIBITION is listed as 75.7%.
Consider `COc1cccc(C(CO)NC(=O)Cc2cccc(C)c2)c1` (configuration not stated), for which the INHIBITION was found to be 53.4%.
On to `Cc1nc(N2CCN(C(=O)c3ccccn3)CC2)c2c(n1)c(C)nn2C`, for which the INHIBITION is listed as 12.6%.
Under `C1CN(CC2CCOCC2)Cc2c(COCC3CC3)nnn2C1` stands 8.03%; under `CC(=O)N1CCC(NC(=O)c2cc(Cl)ccc2-n2cnnn2)CC1`, 37.7%.
As for `Cc1nc(C2CCCN(C(=O)c3cc(C)sc3C)C2)no1` (configuration not stated), the figure is 81.2%; as for `CCN(Cc1noc(CC(C)C)n1)Cc1ccccc1Cl`, 50.8%.
`CCn1cnnc1CNC(=O)N1CCC(C(=O)NC)CC1`: the INHIBITION is 61.3%.
Take `O=C(Nc1ccccc1)C1CN(CC2CC2)CC12CCOCC2` (configuration not stated): the INHIBITION was determined as 4.2%.
Under `Cc1cnc(CN(C)C2CCN(CCCc3ccccc3)C2)o1` (configuration not stated) stands -9.37%; under `CCC(C)N(Cc1cnc(NCC(=O)O)nc1)Cc1ccsc1` (configuration not stated), 41.3%; under `COCC1CC2(CCNCC2)CN1Cc1csc(C)n1` (configuration not stated), -15.3%.
Turning to `O=S(=O)(CC1CCCN1S(=O)(=O)c1cccnc1)c1ccccc1` (configuration not stated), the INHIBITION amounted to 13.2%.
As for `CN1CCN(CCCN(C)S(=O)(=O)C2CCCCC2)CC1`, the figure is 43.2%; as for `Cc1cnn(CC2CCCN2C(=O)c2csc(C3CC3)n2)c1` (configuration not stated), -23.9%.
Regarding `CCN1CCn2c(C)cnc2C12CCN(C(=O)N(C)C)CC2`, the INHIBITION amounted to -18.4%.
Under `O=C(c1ccc(-c2cnco2)cc1)N1CCC(Nc2cccnn2)CC1` stands -46.2%; under `Cc1cccc(CN2CCCC3(CCN(CC4CCCO4)CC3)C2)n1` (configuration not stated), 53%.
Under `CNC(=O)CN(C)Cc1ccc(F)cc1Cl` stands -154%; under `Cc1cccc(CNc2n[nH]c(C)n2)c1`, 33.1%; under `O=C1NCCCCC1NCc1csc(-c2ccc(F)cc2)n1` (configuration not stated), -7.17%.
On to `CCN(CC)CC1CCN(Cc2ccn(C)c(=O)c2)CC1`, for which the INHIBITION is -18%.
Under `COCCN1CCN(Cc2nc3c(s2)CCCC3)[C@H]2CS(=O)(=O)C[C@H]21` stands -27.6%; under `Cc1cc(C)c(CNC(=O)N2CCCC2c2cccc(F)c2)c(=O)[nH]1` (configuration not stated), 27.8%; under `Cn1c(CN2CCN(CC3CCCO3)CC2)nc2ccccc21` (configuration not stated), 27.6%.
Under `CN(C)C(=O)CCc1cncc(C2CCCN2Cc2ccccn2)n1` (configuration not stated) stands -1.85%.
Under `CN(Cc1ccco1)C(=O)CN1C(=O)c2ccccc2C1=O` stands 33.4%; under `Cn1ccnc1-c1cnn(CC(=O)Nc2ccnn2C)c1`, 62.4%.
Regarding `CC(=O)Nc1nc(C2CCN(C(=O)C3CCC3)CC2)cs1`, the INHIBITION was found to be 36.7%.
As for `Cc1ccc(CNCc2ccc(N3CCC(CO)CC3)nc2)c(C)c1`, the figure is 58.7%; as for `Cc1nnc(CNC(=O)CC2CCc3ccccc32)o1` (configuration not stated), 13%; as for `CCOc1ccc(N2CCCN=C2NC(=O)c2cccc(OC)c2)cc1`, 54.9%.
In the case of `Cc1nc2c(c(N(C)C)n1)CCN(C(=O)CN1CCC(O)CC1)C2`, the INHIBITION is given as 45.3%.
As for `CCCn1nnc2c(sc3nc(N4CCOCC4)c4c(c32)CCC4)c1=O`, the figure is 80.6%; as for `Cc1ccc(CNC(=O)CN2CCCCC2Cn2cncn2)s1` (configuration not stated), -1.14%; as for `CCc1ncc(CN2CCC(CCc3ccccc3)CC2)cn1`, 37.8%.
Under `CCC(C)N(Cc1sccc1C)C(=O)c1ccc2cccnc2n1` (configuration not stated) stands 11.2%.
